Among all 52,000 compounds or so, about 4,300 (8.3%) were called active. Cut-off read from the data, not from the text of the source: active = survival mostly below about 52% (no sharp cut-off); inactive = mostly above about 56%. The full list was thinned out, with actives kept by preference.
Test system: DeltatarO mutant
Assay: S. aureus survival, RN4220 and DeltatarO strains – OD600, teichoic acid synthesis inhibitors, primary screen (AID 463173)
Conditions: S. aureus RN4220 wild type/DeltatarO growth, OD600, 18 h, stronger effect = lower value, screened at 18.75 µg/mL (by protocol)

| SMILES | survival |
| --- | --- |
| CCOc1ccc(-n2nc(CO)c(C(=O)NCc3ccc(Cl)cc3)n2)cc1 | 43% (active) |
| CCOc1cccc(NC(=O)C2CC(=O)N(CC)C(=Nc3ccc(F)cc3)S2)c1 (configuration not stated) | 17% (active) |
| CCCCNC(=O)c1cnc2c(-c3ccc(OCC)c(OCC)c3)c(C)nn2c1-c1ccccc1 | 73% (inactive) |
| Cc1ccc(CNC(=O)C2CCN(c3nc4ccccc4n(C)c3=O)CC2)cc1 | 87% (inactive) |
| O=C(Nc1cccc(Cl)c1)c1ccc2c(c1)CCN2S(=O)(=O)c1ccccc1 | 41% (active) |
| CN(C)c1ccc(CNC(=O)CCCn2ccc3cc(S(=O)(=O)N4CCCC4)ccc32)cc1 | 8% (active) |
| Cc1ccc(Cl)cc1N1CCN(C(=O)CCC(=O)Nc2ccc3nc(N4CCC(C)CC4)cc(C)c3c2)CC1 | 52% (inactive) |
| CCc1nn(Cc2ccc(Cl)cc2)c(=O)c2cc3cc(C)ccc3n12 | 94% (inactive) |
| N#C/C(=C(/O)CN1C(=O)c2ccccc2C1=O)c1nc2ccccc2[nH]1 | 76% (inactive) |
| COc1cc2nc(C3CCC3)n(N)c(=O)c2cc1OC | 75% (inactive) |
| COC(=O)c1cccc(CN2C(=O)SC(Nc3ccc(Br)cc3)C2=O)c1 (configuration not stated) | 23% (active) |
| Cc1ccccc1C(=O)Nc1cccc(OCc2cc(=O)n3c(C)csc3n2)c1 | 96% (inactive) |
| Cc1cccc(N(C)S(=O)(=O)c2nnc(NC(=O)C(C)(C)C)s2)c1 | 99% (inactive) |
| CCOc1ccc(NC(=O)c2sc3nc4c(c(-c5ccccc5)c3c2N)C(=O)CC(C)(C)C4)cc1 | 49% (inactive) |
| Cc1c(C(=O)Nc2ccccc2Cl)sc2ncnc(N(C)C3CCCCC3)c12 | 92% (inactive) |
| Cc1cccc(N(C)C(=O)Cc2c(C(=O)O)[nH]c3ccccc23)c1 | 134% (inactive) |
| CC(=O)c1cccc(NC(=O)CCS(=O)(=O)c2ccc(Br)s2)c1 | 43% (active) |
| O=C(NCc1nc2ccccc2n1Cc1ccccc1Cl)c1ccccc1 | 97% (inactive) |
| Cc1cc(=O)[nH]c(SCC(=O)N2CCN(c3ccccc3)CC2)n1 | 81% (inactive) |

| SMILES | survival |
| --- | --- |
| Cc1ccc(-n2ncc(C(=O)NCCCN3CCc4ccccc4C3)c2C2CCN(C(=O)OC(C)(C)C)CC2)cc1C | 73% (inactive) |
| COc1cc2nc(NCc3ccc(C)cc3)n3nc(-c4ccccc4)nc3c2cc1OC | 61% (inactive) |
| COc1ccccc1CNC(=O)c1ccc2c(c1)N(Cc1cccc(Cl)c1)C(=O)c1ccccc1S2(=O)=O | 37% (active) |
| Cc1nc2ccc(S(=O)(=O)NC(C(=O)NCc3ccccc3Cl)C(C)C)cc2s1 (configuration not stated) | 102% (inactive) |
| CCCOC(=O)c1c(NC(=O)C2c3ccccc3Oc3ccccc32)sc2c1CCCC2 | 77% (inactive) |
| Cc1ccc(C)c(N2CCN(c3nc4ccc(C(=O)c5ccccc5)cc4n4cnnc34)CC2)c1 | 79% (inactive) |
| Cc1ccc2c(CC(=O)Nc3ccc(S(=O)(=O)N4CCC(C)CC4)cc3)coc2c1 | 59% (inactive) |
| CN(C)c1ccc(C(CNC(=O)COc2ccc(Cl)cc2)N2CCOCC2)cc1 (configuration not stated) | 55% (inactive) |
| CCOC(=O)CSc1ncnc2sc3c(c12)CCC3 | 96% (inactive) |
| CCCCSc1nnc2[nH]c(=O)cc(C)n12 | 99% (inactive) |
| CCc1sc(Nc2cccc(Cl)c2)nc1-c1cc2cccc(OC)c2oc1=O | 90% (inactive) |
| CCc1ccccc1NC(=O)C(=O)c1cc(C)n(-c2ccccc2F)c1C | 87% (inactive) |
| CCC(=O)N1CCc2cc(Br)cc(S(=O)(=O)N3CCC(C(=O)Nc4ccccc4CC)CC3)c21 | 84% (inactive) |
| CCOC(=O)c1cccc(NC(=O)Cn2c(CC(=O)N3CCCC3)nc3ccccc32)c1 | 83% (inactive) |
| C#CCn1c(COc2ccccc2C)nc2ccccc21 | 111% (inactive) |
| CCCC(=O)N1CCCC(c2nc(-c3cccs3)no2)C1 (configuration not stated) | 107% (inactive) |
| c1ccc(Nc2c(-c3c[nH]c4ccccc34)nc3ccccn23)cc1 | 54% (active) |
| O=C(CN1C(=O)C2(SCC(=O)N2c2ccccc2)c2ccccc21)NCCc1ccccc1 (configuration not stated) | 116% (inactive) |
| CC(C)c1nn2c(=O)cc(COC(=O)c3ccc(NC(=O)COc4ccccc4)cc3)nc2s1 | 98% (inactive) |

| SMILES | survival |
| --- | --- |
| Cc1ccc(C)c(CN2C(=O)c3ccccc3S(=O)(=O)c3ccc(C(=O)NCCc4ccc(Cl)cc4)cc32)c1 | 111% (inactive) |
| COc1ccc(NC(=O)C2CCN(S(=O)(=O)c3c(C)noc3/C=C/c3cccs3)CC2)cc1 | 90% (inactive) |
| COc1ccc(NC(=O)c2csc3c2CCCCC3)cc1 | 70% (inactive) |
| COc1ccc(-c2nc(C)c(CCNS(=O)(=O)c3cc(C)c(C)cc3C)s2)cc1 | 72% (inactive) |
| Cc1oc2ncnc(N3CCCCC3)c2c1C(=O)NCC1CCN(Cc2ccc(F)cc2)CC1 | 77% (inactive) |
| CC(C)c1ccc2oc(-c3ccc(NC(=O)c4cccc(Br)c4)cc3)nc2c1 | 44% (active) |
| O=C(COc1ccccc1-c1nc(-c2ccccc2)no1)Nc1ccccc1[N+](=O)[O-] | 31% (active) |
| CCOc1ccc(Nc2c(S(=O)(=O)c3ccccc3)cnc3ccccc23)cc1 | 38% (active) |
| CC(C)c1ccc(NC(c2nnc(-c3ccccc3)o2)c2ccc(F)cc2Cl)cc1 (configuration not stated) | 84% (inactive) |
| CCCN(CCC)S(=O)(=O)c1ccc(C(=O)N2CCn3c4c(c5cc(C)ccc53)CCCC42)cc1 (configuration not stated) | 58% (inactive) |
| Cc1ccc(NC(=O)COc2ccc3oc4c(c3c2)CCCC4)cc1C | 70% (inactive) |
| CC(C(=O)NCc1ccco1)N1C(=O)c2ccccc2C1=O (configuration not stated) | 57% (inactive) |
| CCOC(=O)c1cc2c(=O)n3ccccc3nc2n(CC(C)C)c1=NC(=O)c1cc2ccccc2o1 | 59% (inactive) |
| COc1ccc(CCNC(=O)c2c(Nc3ccccc3C)sc(C(=O)c3ccccc3)c2N)cc1OC | 66% (inactive) |
| Cc1ccc(CCNc2nc3ccccc3c3nc(-c4cccnc4)nn23)cc1 | 66% (inactive) |
| Cc1ccc(NC(=O)C2Cc3ccccc3N2C(=O)c2ccccc2)cc1Cl (configuration not stated) | 78% (inactive) |
| CCOc1ccc(C(=O)Nc2ccc3oc(-c4ccncc4)nc3c2)cc1 | 74% (inactive) |
| COCCNC(=O)c1sc2ncccc2c1-n1c(C)ccc1C | 98% (inactive) |
| O=C(CSc1nc2c(oc3ccccc32)c(=O)n1-c1ccccc1)Nc1ccc(F)c(Cl)c1 | 86% (inactive) |

Reference: PubChem BioAssay AID463173 (ICCB-Longwood Screening Facility, Harvard Medical School, 2010)
